According to PubChem BioAssay AID624330 (Southern Research Specialized Biocontainment Screening …, 2012):
Values joined by “and” are separate entries in the source; they are usually repeats but may differ in a detail not shown here. Identical values can stand only once. The whole screen tested about 340,000 compounds, of which about 2,100 (0.62%) were called active.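 Rule for the calls: active = first-screen hits whose inhibition reached a set limit at any dose in the follow-up dose series; inconclusive = inhibition above the set first-screen limit but never retested; inactive = the rest.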 These entries were drawn from the full list. Measured potencies and affinities stand elsewhere.

These compounds were tested against Rac GTPase-activating protein 1 (Homo sapiens) (UniProt Q9H0H5) (assay: blockers of MgcRacGAP-driven Rac1 GTP hydrolysis – biochemical, ADP Hunter fluorescence, primary and confirmatory, confirmation (AID 624330;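 note: fluorescence reports GDP produced by GAP-driven GTP hydrolysis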)). Conditions: MgcRacGAP-stimulated Rac1 GTP hydrolysis, at 30 µM, stronger effect = higher value, GST-tagged Rac1 F28L mutant substrate.
Chain of Rac GTPase-activating protein 1 (Homo sapiens) (Q9H0H5 whole entry, looked up): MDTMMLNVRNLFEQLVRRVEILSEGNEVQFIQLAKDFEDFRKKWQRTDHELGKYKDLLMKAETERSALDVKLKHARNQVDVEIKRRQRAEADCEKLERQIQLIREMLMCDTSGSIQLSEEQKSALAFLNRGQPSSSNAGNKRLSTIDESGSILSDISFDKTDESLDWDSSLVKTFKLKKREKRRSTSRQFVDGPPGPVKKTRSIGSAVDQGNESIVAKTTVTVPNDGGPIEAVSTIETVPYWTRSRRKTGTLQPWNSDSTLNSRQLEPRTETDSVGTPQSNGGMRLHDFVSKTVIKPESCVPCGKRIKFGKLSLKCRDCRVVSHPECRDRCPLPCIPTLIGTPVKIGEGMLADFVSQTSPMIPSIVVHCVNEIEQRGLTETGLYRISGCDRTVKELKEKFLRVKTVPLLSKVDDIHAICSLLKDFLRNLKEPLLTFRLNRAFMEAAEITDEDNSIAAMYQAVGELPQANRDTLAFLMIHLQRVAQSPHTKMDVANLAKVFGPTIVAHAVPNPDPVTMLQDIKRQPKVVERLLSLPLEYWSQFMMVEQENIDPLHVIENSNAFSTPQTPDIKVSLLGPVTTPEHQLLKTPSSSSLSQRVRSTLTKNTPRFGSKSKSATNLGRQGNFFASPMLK

inhibition, inactive:
CCCNC(=O)CSC1=N/C(=C/c2ccc(F)cc2)C(=O)N1CC -5.26%
CCC(=O)NC(=S)Nc1ccc(S(=O)(=O)NC(C)C)cc1 -11.4%
O=C(COC(=O)C1CCC1)Nc1cccc(Cl)c1 2.49%
O=C(NC1CCCCC1)C(c1ccncc1)N(C(=O)c1csnn1)c1ccc(F)cc1 (centres undefined) 0.4%
CC1=CCC2C(=O)N(c3ccccc3OC(=O)c3ccccc3F)C(=O)C2C1 (centres undefined) 2.92%
C=CCC1CCC/C(=N\NS(=O)(=O)c2ccc(C)cc2)C1 (centres undefined) -4.06%
Nc1ccn(CCCN2CCN(C(=O)C3CC3)CC2)c(=O)n1 15.1%
COc1cc(C2c3[nH]c4ccccc4c3C[C@H]3C(=O)N(CCO)CC(=O)N23)cc(OC)c1OC (some centres undefined) 8.37%
Cc1c(C(=O)N2CCN(S(=O)(=O)c3ccccc3)CC2)oc2ccccc12 3.82%
O=C(Nc1ccccc1)N1CCc2scc[n+]2-c2ccccc21 16.9%
O=C(NCc1nnc(SCC(=O)N2CCOCC2)o1)c1c(F)cccc1F 7.33%
O=C(NNc1c(Cl)cccc1Cl)c1sccc1Cl 6.69%
COc1ccc(C(=O)Nc2ccc3ccccc3c2)cc1 3.97%
COc1ccc(Nc2cccccc2=O)cc1 7.45%
COc1ccc(NC(C)=O)c(C)c1 -3.51%
COc1ccc(Nc2cccc3ccccc23)cc1 31.6%
O=C(Nc1ccc(S(=O)(=O)Nc2ncccn2)cc1)c1ccccc1 2.75%
CCc1cccc(CC)c1NC(=O)CN1CCN(c2ccccc2)CC1 20.5%
COc1ccc(OC)c(CN2CCN(C(=O)c3cc(S(=O)(=O)Nc4ccccc4OC)ccc3C)CC2)c1 -2.48%
COc1ccccc1NS(=O)(=O)c1ccc(C)c(C(=O)N2CCCC2)c1 -1.95%
COc1cc(C(O)P(=O)(OCCC(C)C)c2ccc(N(C)C)cc2)cc(OC)c1OC (centres undefined) -1.91%
CN(C)/C=N/c1ncc(C(=O)c2ccccc2)s1 7.32%
CN(C)/C=N/c1ncc(C(=O)c2ccc(Cl)cc2)s1 3.44%
COc1ccc(CC(=O)NNC(=O)c2cc(Cl)ccc2OC)cc1 -0.57%
CC(Oc1ccccc1)C(=O)NC1C(=O)N2C1SC(C)(C)C2C(=O)O (centres undefined) 6.29%
Cc1nc(CSc2nnc(Nc3cccc(C)c3C)s2)cs1 4.77%
COc1ccccc1Nc1ccc(Nc2ccccc2OC)nn1 -7.41%
O=C1c2ccccc2C(=O)N1CSc1nnc(Nc2ccccc2F)s1 5.49%
COc1ccccc1Nc1nc(C)cs1 0.84% and 0.19%
Cc1nnc(Nc2ccc(Cl)cc2)s1 -3.99%
Cc1cccc(Nc2nc3ccccc3s2)c1C 0.63%
Cc1nnc(Nc2ccccc2F)s1 8%
Cc1ccc(Nc2nc3ccccc3o2)cc1F 1.08%
Cc1cc(C)n(C(=O)c2c([N+](=O)[O-])cnn2C)n1 -7.87%
O=C(Cc1ccc(F)cc1)Nc1cccc2cccnc12 5.65%
Cc1ccc(Sc2cnccc2C#N)cc1 -14.2%
COC(=O)c1cc(C(=O)OCC(=O)N(C)C2CCS(=O)(=O)C2)cc([N+](=O)[O-])c1 (centres undefined) -3.52%
CC1Sc2ccc(S(=O)(=O)N3CCC(C(=O)NCCc4ccccc4)CC3)cc2NC1=O (centres undefined) 6.85%
COc1cc(C2NC(=O)NC(c3ccccc3)=C2C(C)=O)c(Br)c(Br)c1O (centres undefined) 25.1%
CCOC(=O)c1cc(NC(=O)C2C3C=CC(O3)C2C(=O)O)cc(C(=O)OCC)c1 (centres undefined) 6.71%
CN1CCN(S(=O)(=O)c2ccc(Oc3cccc(C(F)(F)F)c3)nc2)CC1 9.66%
O=c1c(Br)c(N2CCCCC2)cnn1-c1ccccc1 3.03%
CCc1cc(=O)oc2cc(OCC(=O)NCCN3CCOCC3)c(Cl)cc12 0.13%
O=C(c1ccccc1)c1cnc(Nc2ccccc2Cl)s1 8.39%
CCOC(=O)c1sc(Nc2ccc(OCC)cc2)nc1C -3.93%
Cc1ccc(Nc2nc3ccccc3s2)c(C)c1 7.17%
CCOc1ccc(Nc2nc3ccccc3c(=O)s2)cc1 4.2%
Clc1ccccc1Nc1nnc(-c2ccncc2)s1 12.4%
Cc1cc(=O)[nH]c(Nc2cccc(Cl)c2C)n1 3.14%
Cc1c(Cl)cccc1Nc1ccccc1C(=O)O 3.44%
Cc1ccc(Nc2nc3c(s2)CCC3)c(C)c1 9.23%
N#CC1(Nc2ccc(S(N)(=O)=O)cc2)CCCC1 2.96%
Cc1ccc2c(C(=O)CN3CCCCC3)c(C)[nH]c2c1 3.73%
COC(=O)c1cc(C(=O)Nc2nnc(C3CC3)s2)cc([N+](=O)[O-])c1 11.3%
O=C(CSc1ccc(Br)cc1)NCC1(N2CCCCC2)CCCCC1 5.48%
CCC1(CC)NC(=O)N(CC(=O)OC(C)C(=O)Nc2ccccc2OC)C1=O (centres undefined) 1.87%
CCOc1ccc(NC(=O)NCC2CCN(c3ccc(OC)cc3)C2)cc1 (centres undefined) 5.23%
COc1ccc(N2CCC(CNC(=O)Nc3ccc(Cl)cc3)C2)cc1 (centres undefined) 23.3%
COc1ccc(N2CCC(CNC(=S)Nc3c(C)cc(C)cc3C)C2)cc1 (centres undefined) 23.7%
CCc1cccc(C)c1NC(=S)NCC1CCN(c2ccc(OC)cc2)C1 (centres undefined) 26.6%
COc1ccc(N2CCC(CNC(=O)Nc3ccc(C)c(C)c3)C2)cc1 (centres undefined) 36.2%
COc1ccc(N2CCN(C(=S)Nc3cccc(C)c3)CC2)cc1 14.2%
CCc1ccc(NC(=O)NCC2CCN(c3ccc(OC)cc3)C2)cc1 (centres undefined) 10.4%
COc1ccc(C(=O)N2CCC(CCC(=O)Nc3cccc(C)c3)CC2)cc1 5.31%
